IDH1 R132H inh – human IDH1 R132H inhibition. AID 602179. hit rate 0.093% among 390,000. O75874. Potency, µM (titrated, usually from 76.6 µM), for the others: top-dose activity change, negative = inhibition, most hits filed as inhibitors. IDH1-R132H enzyme, NADPH consumption, diaphorase/resazurin fluorescence; also: % is scaled to controls: 0 for no effect and ±100 for the full control effect; nearly all actives have a fitted effect of over 65% in size
Target sequence (O75874 whole entry R132H, stated change not applied): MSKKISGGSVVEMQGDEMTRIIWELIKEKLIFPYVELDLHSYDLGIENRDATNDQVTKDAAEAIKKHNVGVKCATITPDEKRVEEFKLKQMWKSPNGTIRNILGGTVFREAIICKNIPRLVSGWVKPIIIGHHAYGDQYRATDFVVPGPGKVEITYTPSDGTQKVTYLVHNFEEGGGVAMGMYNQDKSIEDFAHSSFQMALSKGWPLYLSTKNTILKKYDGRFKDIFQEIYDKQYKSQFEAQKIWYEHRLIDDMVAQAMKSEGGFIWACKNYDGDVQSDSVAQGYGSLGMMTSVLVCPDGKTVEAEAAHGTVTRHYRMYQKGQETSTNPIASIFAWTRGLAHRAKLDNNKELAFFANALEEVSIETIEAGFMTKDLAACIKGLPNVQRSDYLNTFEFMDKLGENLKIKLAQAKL
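IDH1-R132H (0.5 ug/mL) preincubated 30 min with compound, then NADPH (0.016 mM) and alpha-KG (2 mM) added; 80 min at RT, pH 7.5. Remaining NADPH coupled via diaphorase/resazurin to fluorescence (540/590 nm); concentration-response curves normalized to no-enzyme control.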
Nrf2 inh – blocks Nrf2 signaling; A549 ARE-Fluc reporter, luciferase luminescence, 18-24 h; AID 504444; hit rate 2.1% among 360,000; Potency, µM (doses to about 46 µM), without a hit: top-dose activity change, negative = inhibition, actives largely listed as inhibitors; also: % is scaled to controls: 0 for no effect and ±100 for the full control effect; nearly all actives have a fitted effect of over 60% in size
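Two sequential reads on A549 ARE_Fluc cells exposed to compound for 18-24 h: a CellTiter-Fluor fluorescence read for viability, then a luciferase luminescence read for Nrf2/ARE activity.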
Nrf2 ARE act – Nrf2 pathway activation | AREc32 ARE-luciferase reporter (MCF7-derived line), luminescence, 24 h | Potency, µM (titrated, usually from 46.1 µM), for inactives: at the highest dose activation, usual class: activators | hit rate 0.31% among 410,000 | AID 624171; also: % of control where 0% means no effect; nearly all actives have a fitted effect of over 65% in size
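Nrf2 activation is followed as ARE-luciferase induction in the AREc32 line after one day of compound treatment; luminescence is read with Steady-Glo.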
A549 viability – counter-screen for Nrf2 inhibitors: cytotoxicity in A549 cells; hit rate 0.16% among 390,000; Potency, µM (series often up to 46 µM), without a hit: at the highest dose activity change, negative = cytotoxicity, actives largely listed as inhibitors; A549 ARE-Fluc cells, CellTiter-Fluor viability, 18-24 h; also: % is scaled to controls: 0 for no effect and ±100 for the full control effect
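A549 ARE_Fluc cells in 5% FBS OPTI-MEM were exposed to compounds in concentration-response for 18-24 h at 37 deg C. Viability was read by CellTiter-Fluor fluorescence (Ex 405/Em 525) after 30 min, before the luciferase read.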
ELG1 repair inh – ELG1-dependent DNA repair inhibition; Potency, µM (series often up to 46.1 µM), for the others: at the top dose activity change, negative = inhibition, hits mostly inhibitors; AID 504467; HEK293T ELG1-luciferase reporter, luminescence, 16 h; DNA damage induced by 5-fluorouridine; hit rate 2.3% among 330,000; also: % is scaled to controls: 0 for no effect and ±100 for the full control effect; nearly all actives have a fitted effect of over 55% in size
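Step one: seed 2,000 cells per well. Step two: pin-transfer compound or DMSO alongside 5-fluorouridine. Step three: incubate 16 hr, 37 °C, 5% CO2. Step four: add ONE-Glo, wait 30 min, read luminescence.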
The depositor's hits bear a star. Only some compounds are listed: those with a hit (about 3.8% of all), similar ones and a draw of the others. Calls follow the shape of the dose curve; as a rule, active = well fitted curve in the direction sought with a large enough effect; inconclusive = small, poorly fitted or top-dose-only effect, or another doubt; inactive = no such curve, though single readings can be large; an effect the other way counts as inactive or inconclusive. Potency is read from the fitted curve at half-maximal effect.

COc1ccc(-c2noc(N3CCC(C(=O)N4CCN(c5ccccn5)CC4)CC3)n2)cc1 was read as IDH1 R132H inh 3%, Nrf2 inh 18µM*, Nrf2 ARE act 0%, A549 viability -27% and ELG1 repair inh inconclusive.
`O=C1/C(=N\S(=O)(=O)c2cccs2)C([n+]2ccc(CCCc3ccccc3)cc2)=C([O-])c2ccccc21` gave IDH1 R132H inh -1%, Nrf2 inh -22%, Nrf2 ARE act -1%, A549 viability 9% and ELG1 repair inh 13µM*.
O=C1OCC(CO)(CO)N=C1NNc1ccccc1[N+](=O)[O-] was read as IDH1 R132H inh 2%, Nrf2 inh 3%, Nrf2 ARE act 2%, A549 viability -5% and ELG1 repair inh 7.3µM*.
`CCCn1c(-c2cc(OC)c(OC)c(OC)c2)nc2nc3ccccc3nc21` gave IDH1 R132H inh 6%, Nrf2 inh 5%, Nrf2 ARE act -1%, A549 viability -3% and ELG1 repair inh 16µM*.
For COCC(C)OC(=O)C(C#N)c1nc2ccccc2nc1N1CCN(Cc2ccccc2)CC1 (stereo not given) the results were IDH1 R132H inh 7%, Nrf2 ARE act 0%, A549 viability 4% and ELG1 repair inh 21µM*.
For O=[N+]([O-])c1ccc(Cl)cc1N/N=C/c1ccncc1 the results were IDH1 R132H inh -9%, Nrf2 inh -30%, Nrf2 ARE act 1µM*, A549 viability -5% and ELG1 repair inh -4%.
`Cc1nc2ccccc2n1Cc1ccccc1` gave IDH1 R132H inh 5%, Nrf2 inh 21µM*, Nrf2 ARE act 0%, A549 viability 1% and ELG1 repair inh inconclusive.
Screening Cc1ccc(-c2noc(CNC(=O)c3ccc(Br)o3)n2)cc1 returned IDH1 R132H inh 0%, Nrf2 inh 16%, Nrf2 ARE act 3% and A549 viability 12%.
For O=[N+]([O-])c1ccc(N2CCCCC2)cc1SCCO the results were IDH1 R132H inh 0%, Nrf2 inh 5%, Nrf2 ARE act -1%, A549 viability -4% and ELG1 repair inh -15%.
Screening CNc1ccccc1C(C)(C)c1cc(-c2cccc([N+](=O)[O-])c2)no1 returned IDH1 R132H inh -2%, Nrf2 inh -11%, Nrf2 ARE act 3%, A549 viability 2% and ELG1 repair inh 1.5µM*.
For Cc1ccccc1NC(=O)c1c(C)oc2ccc(O)c(CN3CCCC(C)C3)c12 (stereo not given) the results were IDH1 R132H inh 15%, Nrf2 inh 2%, Nrf2 ARE act 8% and A549 viability 7%.
Screening CN(c1ccc(C(=O)Nc2ccc(S(=O)(=O)N3CCCC3)cc2)cc1)S(C)(=O)=O returned IDH1 R132H inh -1%, Nrf2 inh 9.2µM*, Nrf2 ARE act 0%, A549 viability -26% and ELG1 repair inh -15%.
`COCCCn1c(=O)c2sccc2n(Cc2cccc(C)c2)c1=O` gave IDH1 R132H inh -2%, Nrf2 inh -18%, Nrf2 ARE act 0%, A549 viability -1% and ELG1 repair inh inconclusive.
For COc1cc(-n2c(N)c(C(=O)NCc3ccco3)c3nc4ccccc4nc32)cc(OC)c1OC the results were IDH1 R132H inh 5%, Nrf2 inh 15%, Nrf2 ARE act 10%, A549 viability 4% and ELG1 repair inh -8%.
`CCn1cnc2c(Nc3cc(F)cc(F)c3)nc(C(=O)COc3c(F)c(F)cc(F)c3F)nc21` gave Nrf2 inh 15% and A549 viability 0%.
For COC(=O)c1c(NC(=O)CN2CCN(C(=O)c3ccco3)CC2)c2cc(C)ccc2n1C the results were IDH1 R132H inh -2%, Nrf2 inh -21%, Nrf2 ARE act 3%, A549 viability 13% and ELG1 repair inh 21µM*.
`Clc1c(-c2ccccc2)nc2ccccn12` gave IDH1 R132H inh -3%, Nrf2 inh inconclusive, Nrf2 ARE act 11µM*, A549 viability -1% and ELG1 repair inh inconclusive.
COc1ccc(C(=O)N/N=C\c2ccc(OC)c(COc3ccccc3Br)c2)c(OC)c1 was read as IDH1 R132H inh 0%, Nrf2 inh -21%, Nrf2 ARE act 0%, A549 viability -4% and ELG1 repair inh 8.2µM*.
Screening Cc1ccc(NC(=O)COc2ccc(Cl)cc2Cl)cc1S(=O)(=O)N1CCOCC1 returned IDH1 R132H inh 3%, Nrf2 inh 21µM*, Nrf2 ARE act 4%, A549 viability inconclusive and ELG1 repair inh inconclusive.

Screens from PubChem BioAssay.
